# Experimental data published in the supplement of paper PMC4466140.
# Target: AgAbp1
# Test: SPOT peptide array binding signal intensity (averaged, normalized) (arbitrary units (background-subtracted, floor 0; scale differs between SH3 domains)); higher = stronger binding of the SH3 domain to the peptide
# Description: (§1)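 GST-tagged SH3 domains from S. cerevisiae (Sc), A. gossypii (Ag), C. albicans (Ca) and S. pombe (Sp) were incubated at 10 ug/ml overnight at 4 C on cellulose SPOT membranes carrying 292 synthetic 15-mer peptides mined from the S. cerevisiae proteome (cysteines replaced by serines). Binding was detected with anti-GST antibody, HRP secondary and chemiluminescence, quantified with Genespotter, and reported as normalized spot intensities averaged over biological replicates.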
row,Binder,SPOT peptide array binding signal intensity
1,RSRRSSFAYPQQVAI,22

# Target: AgBbc1
# Test: as above
# Description: as §1
row,Binder,SPOT peptide array binding signal intensity
1,RSRRSSFAYPQQVAI,64

# Target: AgBem1-D1
# Test: as above
# Description: as §1
row,Binder,SPOT peptide array binding signal intensity
1,RSRRSSFAYPQQVAI,91.5

# Target: AgBzz1-D1
# Test: as above
# Description: as §1
row,Binder,SPOT peptide array binding signal intensity
1,RSRRSSFAYPQQVAI,32

# Target: AgBzz1-D2
# Test: as above
# Description: as §1
row,Binder,SPOT peptide array binding signal intensity
1,RSRRSSFAYPQQVAI,50.5

# Target: AgCyk3
# Test: as above
# Description: as §1
row,Binder,SPOT peptide array binding signal intensity
1,RSRRSSFAYPQQVAI,1

# Target: AgFus1
# Test: as above
# Description: as §1
row,Binder,SPOT peptide array binding signal intensity
1,RSRRSSFAYPQQVAI,200

# Target: AgHof1
# Test: as above
# Description: as §1
row,Binder,SPOT peptide array binding signal intensity
1,RSRRSSFAYPQQVAI,33.5

# Target: AgHse1
# Test: as above
# Description: as §1
row,Binder,SPOT peptide array binding signal intensity
1,RSRRSSFAYPQQVAI,254

# Target: AgLsb1
# Test: as above
# Description: as §1
row,Binder,SPOT peptide array binding signal intensity
1,RSRRSSFAYPQQVAI,2.5

# Target: AgLsb4
# Test: as above
# Description: as §1
row,Binder,SPOT peptide array binding signal intensity
1,RSRRSSFAYPQQVAI,39.5

# Target: AgMyo5
# Test: as above
# Description: as §1
row,Binder,SPOT peptide array binding signal intensity
1,RSRRSSFAYPQQVAI,6.25

# Target: AgNbp2
# Test: as above
# Description: as §1
row,Binder,SPOT peptide array binding signal intensity
1,RSRRSSFAYPQQVAI,39

# Target: AgRvs167
# Test: as above
# Description: as §1
row,Binder,SPOT peptide array binding signal intensity
1,RSRRSSFAYPQQVAI,2.33

# Target: AgSho1
# Test: as above
# Description: as §1
row,Binder,SPOT peptide array binding signal intensity
1,RSRRSSFAYPQQVAI,9

# Target: AgSla1-D1-D2
# Test: as above
# Description: as §1
row,Binder,SPOT peptide array binding signal intensity
1,RSRRSSFAYPQQVAI,63.5

# Target: AgSla1-D3
# Test: as above
# Description: as §1
row,Binder,SPOT peptide array binding signal intensity
1,RSRRSSFAYPQQVAI,4.5

# Target: CaAbp1-D1
# Test: as above
# Description: as §1
row,Binder,SPOT peptide array binding signal intensity
1,RSRRSSFAYPQQVAI,170

# Target: CaAbp1-D2
# Test: as above
# Description: as §1
row,Binder,SPOT peptide array binding signal intensity
1,RSRRSSFAYPQQVAI,152

# Target: CaBbc1
# Test: as above
# Description: as §1
row,Binder,SPOT peptide array binding signal intensity
1,RSRRSSFAYPQQVAI,258

# Target: CaBem1-D1
# Test: as above
# Description: as §1
row,Binder,SPOT peptide array binding signal intensity
1,RSRRSSFAYPQQVAI,20.5

# Target: CaBzz1-D1
# Test: as above
# Description: as §1
row,Binder,SPOT peptide array binding signal intensity
1,RSRRSSFAYPQQVAI,84.5

# Target: CaBzz1-D2
# Test: as above
# Description: as §1
row,Binder,SPOT peptide array binding signal intensity
1,RSRRSSFAYPQQVAI,102

# Target: CaCyk3
# Test: as above
# Description: as §1
row,Binder,SPOT peptide array binding signal intensity
1,RSRRSSFAYPQQVAI,9

# Target: CaFus1
# Test: as above
# Description: as §1
row,Binder,SPOT peptide array binding signal intensity
1,RSRRSSFAYPQQVAI,262

# Target: CaHof1
# Test: as above
# Description: as §1
row,Binder,SPOT peptide array binding signal intensity
1,RSRRSSFAYPQQVAI,≤ 0

# Target: CaHse1
# Test: as above
# Description: as §1
row,Binder,SPOT peptide array binding signal intensity
1,RSRRSSFAYPQQVAI,4.5

# Target: CaLsb1
# Test: as above
# Description: as §1
row,Binder,SPOT peptide array binding signal intensity
1,RSRRSSFAYPQQVAI,1.5

# Target: CaLsb4
# Test: as above
# Description: as §1
row,Binder,SPOT peptide array binding signal intensity
1,RSRRSSFAYPQQVAI,70.5

# Target: CaMyo5
# Test: as above
# Description: as §1
row,Binder,SPOT peptide array binding signal intensity
1,RSRRSSFAYPQQVAI,7.25

# Target: CaNbp2
# Test: as above
# Description: as §1
row,Binder,SPOT peptide array binding signal intensity
1,RSRRSSFAYPQQVAI,130

# Target: CaRvs167
# Test: as above
# Description: as §1
row,Binder,SPOT peptide array binding signal intensity
1,RSRRSSFAYPQQVAI,5.67

# Target: CaRvs167-3
# Test: as above
# Description: as §1
row,Binder,SPOT peptide array binding signal intensity
1,RSRRSSFAYPQQVAI,13.5

# Target: CaSho1
# Test: as above
# Description: as §1
row,Binder,SPOT peptide array binding signal intensity
1,RSRRSSFAYPQQVAI,66.5

# Target: CaSla1-D1-D2
# Test: as above
# Description: as §1
row,Binder,SPOT peptide array binding signal intensity
1,RSRRSSFAYPQQVAI,55

# Target: CaSla1-D3
# Test: as above
# Description: as §1
row,Binder,SPOT peptide array binding signal intensity
1,RSRRSSFAYPQQVAI,2.25

# Target: ScAbp1
# Test: as above
# Description: as §1
row,Binder,SPOT peptide array binding signal intensity
1,RSRRSSFAYPQQVAI,27.5

# Target: ScBbc1
# Test: as above
# Description: as §1
row,Binder,SPOT peptide array binding signal intensity
1,RSRRSSFAYPQQVAI,24.5

# Target: ScBem1-D1
# Test: as above
# Description: as §1
row,Binder,SPOT peptide array binding signal intensity
1,RSRRSSFAYPQQVAI,79.5

# Target: ScBzz1-D1
# Test: as above
# Description: as §1
row,Binder,SPOT peptide array binding signal intensity
1,RSRRSSFAYPQQVAI,37

# Target: ScBzz1-D2
# Test: as above
# Description: as §1
row,Binder,SPOT peptide array binding signal intensity
1,RSRRSSFAYPQQVAI,28

# Target: ScCyk3
# Test: as above
# Description: as §1
row,Binder,SPOT peptide array binding signal intensity
1,RSRRSSFAYPQQVAI,69

# Target: ScFus1
# Test: as above
# Description: as §1
row,Binder,SPOT peptide array binding signal intensity
1,RSRRSSFAYPQQVAI,157

# Target: ScHof1
# Test: as above
# Description: as §1
row,Binder,SPOT peptide array binding signal intensity
1,RSRRSSFAYPQQVAI,0.5

# Target: ScHse1
# Test: as above
# Description: as §1
row,Binder,SPOT peptide array binding signal intensity
1,RSRRSSFAYPQQVAI,644

# Target: ScLsb1
# Test: as above
# Description: as §1
row,Binder,SPOT peptide array binding signal intensity
1,RSRRSSFAYPQQVAI,1

# Target: ScLsb2
# Test: as above
# Description: as §1
row,Binder,SPOT peptide array binding signal intensity
1,RSRRSSFAYPQQVAI,7.5

# Target: ScLsb3
# Test: as above
# Description: as §1
row,Binder,SPOT peptide array binding signal intensity
1,RSRRSSFAYPQQVAI,59

# Target: ScLsb4
# Test: as above
# Description: as §1
row,Binder,SPOT peptide array binding signal intensity
1,RSRRSSFAYPQQVAI,24.5

# Target: ScMyo3
# Test: as above
# Description: as §1
row,Binder,SPOT peptide array binding signal intensity
1,RSRRSSFAYPQQVAI,3.5

# Target: ScMyo5
# Test: as above
# Description: as §1
row,Binder,SPOT peptide array binding signal intensity
1,RSRRSSFAYPQQVAI,8.5

# Target: ScNbp2
# Test: as above
# Description: as §1
row,Binder,SPOT peptide array binding signal intensity
1,RSRRSSFAYPQQVAI,141

# Target: ScPex13
# Test: as above
# Description: as §1
row,Binder,SPOT peptide array binding signal intensity
1,RSRRSSFAYPQQVAI,10

# Target: ScRvs167
# Test: as above
# Description: as §1
row,Binder,SPOT peptide array binding signal intensity
1,RSRRSSFAYPQQVAI,8.33

# Target: ScSho1
# Test: as above
# Description: as §1
row,Binder,SPOT peptide array binding signal intensity
1,RSRRSSFAYPQQVAI,304

# Target: ScSla1-D1-D2
# Test: as above
# Description: as §1
row,Binder,SPOT peptide array binding signal intensity
1,RSRRSSFAYPQQVAI,339

# Target: ScSla1-D3
# Test: as above
# Description: as §1
row,Binder,SPOT peptide array binding signal intensity
1,RSRRSSFAYPQQVAI,20.2

# Target: SpAbp1-D1
# Test: as above
# Description: as §1
row,Binder,SPOT peptide array binding signal intensity
1,RSRRSSFAYPQQVAI,36

# Target: SpBbc1
# Test: as above
# Description: as §1
row,Binder,SPOT peptide array binding signal intensity
1,RSRRSSFAYPQQVAI,3.5

# Target: SpBzz1-D1
# Test: as above
# Description: as §1
row,Binder,SPOT peptide array binding signal intensity
1,RSRRSSFAYPQQVAI,169

# Target: SpBzz1-D2
# Test: as above
# Description: as §1
row,Binder,SPOT peptide array binding signal intensity
1,RSRRSSFAYPQQVAI,≤ 0

# Target: SpCyk3
# Test: as above
# Description: as §1
row,Binder,SPOT peptide array binding signal intensity
1,RSRRSSFAYPQQVAI,1.5

# Target: SpHof1
# Test: as above
# Description: as §1
row,Binder,SPOT peptide array binding signal intensity
1,RSRRSSFAYPQQVAI,93.5

# Target: SpHof1-2
# Test: as above
# Description: as §1
row,Binder,SPOT peptide array binding signal intensity
1,RSRRSSFAYPQQVAI,13

# Target: SpHof1-3
# Test: as above
# Description: as §1
row,Binder,SPOT peptide array binding signal intensity
1,RSRRSSFAYPQQVAI,203

# Target: SpHse1
# Test: as above
# Description: as §1
row,Binder,SPOT peptide array binding signal intensity
1,RSRRSSFAYPQQVAI,168

# Target: SpLsb1
# Test: as above
# Description: as §1
row,Binder,SPOT peptide array binding signal intensity
1,RSRRSSFAYPQQVAI,7.75

# Target: SpLsb4
# Test: as above
# Description: as §1
row,Binder,SPOT peptide array binding signal intensity
1,RSRRSSFAYPQQVAI,59

# Target: SpMyo1
# Test: as above
# Description: as §1
row,Binder,SPOT peptide array binding signal intensity
1,RSRRSSFAYPQQVAI,6.75

# Target: SpNbp2
# Test: as above
# Description: as §1
row,Binder,SPOT peptide array binding signal intensity
1,RSRRSSFAYPQQVAI,91

# Target: SpPex13
# Test: as above
# Description: as §1
row,Binder,SPOT peptide array binding signal intensity
1,RSRRSSFAYPQQVAI,17

# Target: SpRvs167
# Test: as above
# Description: as §1
row,Binder,SPOT peptide array binding signal intensity
1,RSRRSSFAYPQQVAI,8.83

# Target: SpSla1-D1-D2
# Test: as above
# Description: as §1
row,Binder,SPOT peptide array binding signal intensity
1,RSRRSSFAYPQQVAI,3

# Target: SpSla1-D3
# Test: as above
# Description: as §1
row,Binder,SPOT peptide array binding signal intensity
1,RSRRSSFAYPQQVAI,10
